Screening data from PubChem.
Shown are actives, neighbours in structure and some others; about 21% of the full set was active somewhere.
NS1 function inh: qHTS Assay for Inhibitors of Influenza NS1 Protein Function. 0.4% of 270,000 active. Potency, µM (doses to about 46.1 µM), for the others: at the top dose activity, positive = more growth; calls by dose curve; note: potency is the fitted concentration of half-maximal effect; actives are rising curves; nearly all actives have a fitted effect of over 50% in size
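S. cerevisiae expressing influenza A NS1, grown in glucose, washed, then diluted 1:100 into pH 6.0 -URA galactose medium with 23 nl compound. Growth recovery read as OD600; NS1-free strain serves as control.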
Giardia FBPA inh: qHTS Assay for Inhibitors of Fructose-1,6-bisphosphate Aldolase from Giardia Lamblia | A8B2U2 | Potency, µM (series often up to 59.6 µM), inactives show at the highest dose activity, negative = inhibition, actives largely listed as inhibitors | purified Giardia FBPA | 0.71% of 290,000 active; note: potency is the fitted concentration of half-maximal effect; % is set by controls: 0 for no effect and ±100 for the full control effect; nearly all actives have a fitted effect of over 55% in size
Target sequence (A8B2U2 whole entry, looked up): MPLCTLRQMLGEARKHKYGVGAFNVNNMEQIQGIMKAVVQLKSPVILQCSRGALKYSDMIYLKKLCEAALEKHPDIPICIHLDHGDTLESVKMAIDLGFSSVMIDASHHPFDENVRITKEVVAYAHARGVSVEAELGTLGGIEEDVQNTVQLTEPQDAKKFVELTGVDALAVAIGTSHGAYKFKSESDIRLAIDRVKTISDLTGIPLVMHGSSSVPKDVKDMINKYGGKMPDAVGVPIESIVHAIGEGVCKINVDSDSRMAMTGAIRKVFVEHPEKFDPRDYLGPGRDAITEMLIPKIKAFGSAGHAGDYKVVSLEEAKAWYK
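40 nM FBPA preincubated 10 min at RT with compound (up to 57.5 uM final), then substrate plus GAPDH/TPI/NAD/arsenate coupling and diaphorase/resazurin added. Fluorescence read after 20 min at RT, 525/598 nm.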
CHX counter: Cycloheximide Counterscreen for Small Molecule Inhibitors of Shiga Toxin; max response, %; cell reporter, cycloheximide protein synthesis inhibition counterscreen; AID 2314, 2010; 12% of 300,000 active; in the data active = max response mostly above about 13%, no sharp cut-off; inactive = mostly below about 14%; note: read at 38.3 µM for the half of the compounds with a filed dose; 0% is about no effect
Pf growth 96h: Primary qHTS for delayed death inhibitors of the malarial parasite plastid, 96 hour incubation; P. falciparum luciferase reporter growth, 96 h; AID 504834, 2011; Potency, µM (series often up to 28.7 µM), for the others: top-dose activity change, negative = inhibition, most hits filed as inhibitors; 6.9% of 320,000 active; note: potency is the fitted concentration of half-maximal effect; % is set by controls: 0 for no effect and ±100 for the full control effect
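Erythrocytes infected with luciferase-expressing P. falciparum were dispensed at 2% hematocrit and 0.05% parasitemia (final), then incubated with compounds 96 hours at 37 C in 5% CO2. Luminescence after detection reagent addition reported growth.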
Pf growth 48h: Primary qHTS for delayed death inhibitors of the malarial parasite plastid, 48 hour incubation; 5.9% of 310,000 active; P. falciparum luciferase growth in erythrocytes, 48 h; Potency, µM (titrated, usually from 28.7 µM), inactives show at the highest dose activity change, negative = inhibition, usual class: inhibitors; note: potency is the fitted concentration of half-maximal effect; % is set by controls: 0 for no effect and ±100 for the full control effect
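Erythrocytes infected with P. falciparum carrying an integrated firefly luciferase reporter (2% hematocrit, 0.1% parasitemia final) were exposed to compounds in RPMI 1640 with 0.5% Albumax at 37 C, 5% CO2. Growth inhibition was scored as reduced luminescence.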
Shiga toxin inh: A qHTS for Small Molecule Inhibitors of Shiga Toxin | Vero cells, Shiga toxin protein synthesis inhibition reporter | inhibition, % at 38.7 µM | 9.2% of 290,000 active | AID 2315, 2010; in the data active = inhibition mostly above about 28%, no sharp cut-off; inactive = mostly below about 43%; note: 0% is about no effect
Active calls of the source: *; i = inactive; ? = inconclusive; . = not tested or not shown; [ ] = remark or other dose. Unless noted, calls come from the whole dose curve; as a rule, active = well fitted curve in the direction sought with a large enough effect; inconclusive = small, poorly fitted or top-dose-only effect, or another doubt; inactive = no such curve, though single readings can be large; an effect the other way counts as inactive or inconclusive.

SMILES | NS1 function inh | Giardia FBPA inh | CHX counter | Pf growth 96h | Pf growth 48h | Shiga toxin inh
CC1CCC(C(C)C)C(OCC(O)CN2CCOCC2)C1 (stereo not given) | 0.8% | -18.5% | -2.6 | . | -5.8% | -20.4
CC1=CC(=O)NS(=O)(=O)O1 | . | . | . | -9.2% | -4.7% | .
COc1ccc(NC(=O)C(=O)NCC2CCCN2S(=O)(=O)c2cccs2)cc1 (stereo not given) | . | . | . | -1.4% | -17.5% | .
CC1(C)C2CCC1(CS(=O)(=O)NCc1ccc(Cl)cc1Cl)C(=O)C2 (stereo not given) | -22.4% | 7.9% | -2.7 | 0.8% | 7.9% | -4.4
Fc1cccc(Cl)c1Cn1nnc(-c2ccc3c(c2)OCO3)n1 | -31.9% | 4.3% | 62.1* | . | 104.3% | 145.9*
Cc1ccc(OCc2cc(C(=O)NCc3ccc(OC(F)(F)F)cc3)no2)cn1 | -17.3% | . | 9.8 | -8.1% | -5.6% | 11.3
COc1ccc(Nc2nc(OC)nc(N3CCN(c4ccc(OC)cc4)CC3)n2)cc1 | -39.8% | -2.0% | -0.2 | ? | 9.28µM* | 1.1
CC[N+]1(C)[C@@H]2CC[C@H]1CC(OC(=O)[C@H]1CCC(C(=O)OC3C[C@H]4CC[C@@H](C3)[N+]4(C)CC)(c3ccccc3)c3ccccc31)C2 (stereo not given in full) | . | . | . | 8.28µM* | 10.4µM* | .
O=C(Nc1cnc2ccccc2c1)c1cccc(-n2cnnn2)c1 | ? | 1.3% | 87.7* | -0.9%[5.75 µM] | 0.117µM* | 163.8*
C[C@@]12C(=O)N(c3ccc(F)cc3)C(=O)N1[C@@H]1c3ccccc3OC[C@@H]1[C@H]2c1ccccc1 | 7.5% | -7.6% | -3.5 | ? | ? | 12.6
COc1ccccc1-c1ccc2ncnc(N3CCNCC3)c2c1 | . | -1.5% | . | . | . | .
CCCOC(=O)Nc1cccc(C(C)=O)c1 | -2.1% | -4.6% | 12.0 | 4.5% | 29.0% | 4.6
Cc1ccc(C)c(NC(=O)CSc2cccc3cccnc23)c1 | -24.5% | -7.2% | -0.8 | ? | 11.4% | -7.9
COc1ccc(/C=C(\NC(=O)c2ccc(OC)cc2)C(=O)N2CCCCC2)cc1 | 14.3% | 0.2% | 2.0 | -11.2% | 13.6% | 10.2
Cc1c(Cl)c([N+](=O)[O-])nn1CC(=O)NCc1ccc(Cl)cc1 | 10.1% | -0.3% | -0.7 | ? | -8.9% | 8.0
Cc1nn(-c2ccccc2)c(C)c1/C=N/NC(=O)c1cc(-c2ccc(Br)s2)[nH]n1 | 10.8% | 5.0% | -0.7 | -9.1% | -8.3% | -4.7
O=c1c(-c2cccs2)nc2cnc(N3CCOCC3)nc2n1CCc1ccccc1 | . | 3.4% | . | . | . | .
COc1ccc(OC)c(S(=O)(=O)NCC(=O)NC2CCCc3ccccc32)c1 (stereo not given) | . | . | . | 10.8% | -2.3% | .
COc1ccc(-c2cc(C(=O)c3c(N)n(C)c(=O)n(C)c3=O)c3ccccc3n2)cc1OC | -24.0% | -5.0% | 25.0* | 38.3% | 65.7% | 14.1
Cc1cc(=O)[nH]c(SCC(=O)NN(c2ccccc2)c2ccccc2)n1 | 0.2% | -0.1% | 1.1 | ? | ? | -10.4
COC(=O)CSC1=C(C#N)C(=O)NC(c2ccccc2)S1 (stereo not given) | 6.2% | ? | 7.8 | 0.0% | . | -1.8
Cc1c(C)c2ccc(OCC(=O)c3ccccc3)cc2oc1=O | -3.3% | -1.1% | 3.6 | 81.1% | 91.2% | 23.5
CCOc1ccccc1-n1c(SCC(N)=O)nnc1-c1cccnc1 | 0.8% | -1.2% | 1.0 | 11.7µM* | -6.1% | -4.0
CCOC(=O)[C@H]1[C@H]2COc3ccc(Cl)cc3[C@@H]2N2C(=O)CN(Cc3ccc(OC)cc3)C(=O)[C@@]12C | . | . | . | 6.57µM* | 7.38µM* | .
Cc1ccc(C)n1-c1ccc(C(=O)Nc2ccccc2)cc1 | 16.2% | -3.6% | 33.6* | ? | ? | 98.2*
SMILES | NS1 function inh | Giardia FBPA inh | CHX counter | Pf growth 96h | Pf growth 48h | Shiga toxin inh
CCc1cc(C(c2cccc(OC)c2)N2CCOCC2)c(NC(=O)c2ccccc2)s1 (stereo not given) | -10.3% | 1.8% | 37.6* | ? | ? | 60.9
CC(=O)Nc1ccc(/C=C/C(=O)c2ccc3c(c2)OCCO3)cc1 | -16.1% | 6.9% | 23.5* | ? | -29.1% | 45.2*
[O-]/C(=C(\C(=S)NCc1ccccc1)[n+]1ccccc1)c1ccc(Cl)cc1 | 2.1% | -21.0% | 0.4 | ? | -21.5% | 54.0
COc1ccc(-n2cc(CNC3CCC(O)CC3)c(-c3cccc(F)c3)n2)cc1 (stereo not given) | 0.1% | 1.1% | 1.9 | ? | ? | 12.7
CC(=O)O/N=C/c1c(N2CCOCC2)n(C)c2ccccc12 | -105.5% | -3.4% | 0.1 | 3.7µM* | 3.7µM* | -2.8
COc1ccc(CNC(=O)C(c2ccco2)N(C(=O)c2csnn2)c2cccc(C)c2C)cc1 (stereo not given) | -8.0% | 1.4% | -1.3 | ? | ? | 3.5
COc1ccc(Cl)cc1NC(=O)NCc1ccc2c(c1)OCO2 | 4.3% | . | 16.8 | 199.0% | 5.7% | 20.1
